Compound activity: PubChem BioAssay, National Center for Advancing Translational Sciences (NCATS)
Sampled rows, rich in hits. Any-hit rate of the full collection: about 2.4%.
TRHR PAM = TRH receptor (human) allosteric enhancement | TRHR cells, fluo-8 calcium fluorescence, EC20 TRH enhancement | enhancement, % at 2 µM | 360,000 tested, 0.66% active; in the data active means enhancement above about 30%; further: 0% is about no effect
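TRHR-expressing cells loaded with fluo-8 calcium dye were read kinetically (ex 480/em 530) during compound addition, then stimulated with an EC20 of TRH (10 nM final). Enhancement of the Gq-mediated intracellular calcium response was scored.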
GLP-1R inv ag = inverse agonists of human GLP-1 receptor | P43220 | HEK293 GLP-1R CRE-luciferase, luminescence, 24 h; GLP-1R form is constitutively active | Potency, µM (series often up to 38.3 µM), for inactives: at the top dose activity change, negative = inhibition, actives largely listed as inhibitors | 410,000 tested, 1.6% active; further: potency means the concentration at half of the fitted maximal effect; on the % scale 0 is the no-effect control and ±100 the full control effect; nearly all actives have a fitted effect of over 55% in size
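Using stably transfected HEK293 (constitutively active GLP-1R, cAMP-luciferase reporter), compounds were incubated 24 hr and luciferase measured by luminescence.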
PTHR1 ag = PTHR1 (human) receptor agonism | Potency, µM (doses to about 115 µM), inactives show top-dose activation, hits mostly activators | 410,000 tested, 0.075% active | HEK293 GP2 PTHR1 cells, GloSensor cAMP luminescence, 1 h; further: potency means the concentration at half of the fitted maximal effect; nearly all actives have a fitted effect of over 55% in size
Target sequence (Q03431 whole entry, looked up): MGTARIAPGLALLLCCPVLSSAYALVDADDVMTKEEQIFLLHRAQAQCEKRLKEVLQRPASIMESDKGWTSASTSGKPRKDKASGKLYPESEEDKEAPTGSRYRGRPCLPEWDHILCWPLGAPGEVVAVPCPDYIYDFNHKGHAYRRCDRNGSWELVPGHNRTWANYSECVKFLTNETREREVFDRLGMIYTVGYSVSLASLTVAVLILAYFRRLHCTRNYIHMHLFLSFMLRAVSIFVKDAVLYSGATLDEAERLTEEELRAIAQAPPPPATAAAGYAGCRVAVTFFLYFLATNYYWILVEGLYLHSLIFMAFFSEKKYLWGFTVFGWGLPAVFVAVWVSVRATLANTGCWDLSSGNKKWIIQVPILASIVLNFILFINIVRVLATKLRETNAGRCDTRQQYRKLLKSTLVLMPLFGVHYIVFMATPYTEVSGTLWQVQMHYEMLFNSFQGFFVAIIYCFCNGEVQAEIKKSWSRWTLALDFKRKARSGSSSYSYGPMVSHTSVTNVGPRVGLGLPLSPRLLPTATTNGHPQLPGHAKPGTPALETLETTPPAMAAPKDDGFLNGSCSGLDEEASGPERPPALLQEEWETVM
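HEK-293-derived GP2 cells expressing PTHR1 and a GloSensor cAMP reporter, 3,000/well, plated overnight, given luciferin plus IBMX (each 0.5 mM as added) for 1 h at 37 °C, then compound for 1 h at 37 °C. Luminescence was read after 15 min at room temperature.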
GLP-1R agonist = GLP-1 receptor (human) agonism; HEK293 GLP-1R CRE-luciferase, luminescence, 4-6 h; cells express a hypersensitive GLP-1R form; Potency, µM (series often up to 45.6 µM), without a hit: at the highest dose activation, most hits filed as activators; 380,000 tested, 0.007% active; AID 624172; further: potency means the concentration at half of the fitted maximal effect; % of control where 0% means no effect
TRHR ag = agonists of human TRH receptor; P34981; TRHR cells, calcium flux fluo-8, FDSS agonist mode; activation, % at 2 µM; 360,000 tested, 0.18% active; AID 493084; in the data active means activation above about 30%; further: 0% is about no effect
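TRHR-expressing cells loaded with fluo-8 calcium dye; 23 nL library compound pin-transferred, kinetic FDSS fluorescence (Ex 480/Em 530) recorded about 180 s for agonist-induced calcium release, before a 10 nM TRH EC20 addition for potentiator mode.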
GLP1R cytotox = cytotoxic in the GLP-1 receptor inverse agonist counter-screen | HEK293 cAMP-luciferase reporter cells, luminescence, 24 h | Potency, µM (series often up to 38.3 µM), for inactives: at the top dose activity change, negative = inhibition, actives largely listed as inhibitors | 410,000 tested, 0.13% active | AID 624418;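 further: loss of luciferase light is scored as toxicity; potency means the concentration at half of the fitted maximal effect; on the % scale 0 is the no-effect control and ±100 the full control effect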
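Compound-treated cells are incubated 24 hr at 37 deg C under 5% CO2 after a 12 hour attachment period, then luciferase detection reagent is added and luminescence is measured following 12 min at room temperature; lowered signal indicates toxicity.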
* hit, by the source's call; [ ] = dose if it differs, or a comment. Unless noted, the call rests on the fitted dose curve; in most records, active means well fitted curve in the direction sought with a large enough effect; inconclusive means small, poorly fitted or top-dose-only effect, or another doubt; inactive means no such curve, though single readings can be large; an effect the other way counts as inactive or inconclusive.

Cc1cccc(-c2nnc(C(C)Nc3cccc(C(=O)NC4CC4)c3)o2)c1 (stereo not given) was read as GLP-1R inv ag 28.3%, PTHR1 ag -23.0%, GLP-1R agonist 9.9% and GLP1R cytotox -29.8%.
For O=c1[nH]c(C2CCCN(S(=O)(=O)c3ccccc3Cl)C2)nc2c1nnn2Cc1ccc2c(c1)OCCO2 (stereo not given) the results were TRHR PAM -10.4, GLP-1R inv ag 60.9%, PTHR1 ag -80.5%, GLP-1R agonist -1.5%, TRHR ag 1.2 and GLP1R cytotox 5.9%.
Screening CCN(CC(=O)NCc1ccc(F)cc1)C(=O)/C=C/c1cccs1 returned TRHR PAM 38.5*, GLP-1R inv ag 10.3%, PTHR1 ag inactive, GLP-1R agonist 4.8%, TRHR ag -1.1 and GLP1R cytotox 10.0%.
For CCC(C(=O)NC1CCCC1)N(C(=O)c1snc(C(N)=O)c1N)c1ccc(OC)cc1 (stereo not given) the results were TRHR PAM -2.8, GLP-1R inv ag 4.2%, PTHR1 ag -19.1%, GLP-1R agonist 1.6%, TRHR ag -0.5 and GLP1R cytotox -4.4%.
For O=C1NC(CCc2ccccc2)C(=O)N1CCOc1ccccc1 (stereo not given) the results were TRHR PAM 6.9, GLP-1R inv ag -7.5%, PTHR1 ag -10.4%, GLP-1R agonist -2.3%, TRHR ag 0.1 and GLP1R cytotox 1.0%.
O=C(c1ccc(Cl)c(Cl)c1)N(Cc1ccco1)c1ccc(O)cc1 was read as TRHR PAM 7.3, GLP-1R inv ag 11.2µM*, PTHR1 ag -32.2%[57.5 µM], GLP-1R agonist 2.0%, TRHR ag 0.4 and GLP1R cytotox -2.9%.
Cc1ccc(SCC(=O)NCCSCc2ccccc2)cc1 was read as TRHR PAM -2.2, GLP-1R inv ag -14.1%, PTHR1 ag -4.3%, GLP-1R agonist -2.9%, TRHR ag 0.5 and GLP1R cytotox -14.1%.
`O=C(CCl)Nc1ccc(-c2ccccc2)cc1` gave TRHR PAM -4.0, GLP-1R inv ag 10µM*, PTHR1 ag -28.3%, GLP-1R agonist -4.1%, TRHR ag -1.5 and GLP1R cytotox inconclusive.
`Cc1ccc(Cn2c(-c3ccccc3)nc3ccccc32)cc1` gave TRHR PAM -4.0, GLP-1R inv ag inconclusive, PTHR1 ag -38.0%, TRHR ag -0.7 and GLP1R cytotox 17.4%.
O=C(CSc1n[nH]c(-c2ccccn2)n1)Nc1ccccc1 was read as TRHR PAM 4.7, GLP-1R inv ag -23.0%, PTHR1 ag inactive, GLP-1R agonist -5.9%, TRHR ag 0.8 and GLP1R cytotox -21.3%.
Screening O=C1CN(C(=O)COC(=O)CCNS(=O)(=O)c2ccc(Cl)cc2)c2ccccc2N1 returned TRHR PAM -7.8, GLP-1R inv ag -4.3%, PTHR1 ag -8.6%, GLP-1R agonist 10.5%, TRHR ag -0.7 and GLP1R cytotox -2.5%.
CCc1cc(=O)[nH]c(SCc2cccc3ccccc23)n1 was read as TRHR PAM -4.1, GLP-1R inv ag 48.9%, PTHR1 ag -19.4%, GLP-1R agonist -2.1%, TRHR ag 0.1 and GLP1R cytotox 3.0%.
COc1ccc(-n2c(C)cc(C(=O)CN3C(=O)NC4(CCCc5sccc54)C3=O)c2C)cc1 (stereo not given) was read as TRHR PAM 0.4, GLP-1R inv ag 12.6µM*, PTHR1 ag -28.3%, GLP-1R agonist 3.6%, TRHR ag 1.3 and GLP1R cytotox -7.7%.
`CCNc1nc(NCC)n2c(SCC(=O)Nc3ccc(F)cc3)nnc2n1` gave TRHR PAM 1.0, GLP-1R inv ag -1.5%, PTHR1 ag -23.5%, GLP-1R agonist -0.1%, TRHR ag 0.0 and GLP1R cytotox 0.5%.
Screening Cc1ccc(-n2ncc3c2CC(C)(C)CC3NC(=O)c2ccc[n+]([O-])c2)cc1 (stereo not given) returned TRHR PAM -2.6, GLP-1R inv ag 28.5%, PTHR1 ag -19.1%, GLP-1R agonist -0.3%, TRHR ag 0.7 and GLP1R cytotox -11.1%.
C=CCNC(=O)c1c(CSc2ccc(Cl)cc2)noc1C(=O)NCc1ccccc1 was read as GLP-1R inv ag 7.94µM*, PTHR1 ag -4.1%, GLP-1R agonist 1.9% and GLP1R cytotox 2.5%.
For COc1ccc2c(Cl)c(-c3nnc(SCC(=O)c4ccccc4)n3C)sc2c1 the results were TRHR PAM -4.7, GLP-1R inv ag 11.2µM*, PTHR1 ag -2.9%[57.5 µM], GLP-1R agonist -1.5%, TRHR ag 0.1 and GLP1R cytotox -25.1%.
Screening CCN(c1ccccc1)S(=O)(=O)c1ccc(Cl)c(NC(=O)CN(C)Cc2cccc(F)c2)c1 returned GLP-1R inv ag 5.01µM*, PTHR1 ag -18.3%, GLP-1R agonist 13.2% and GLP1R cytotox 4.9%.
For O=C(NN1C(=O)C2C3C=CC(O3)C2C1=O)c1cccc(Br)c1 (stereo not given) the results were TRHR PAM -5.1, GLP-1R inv ag 9.8%, PTHR1 ag -24.2%, GLP-1R agonist -0.1%, TRHR ag -0.5 and GLP1R cytotox 4.5%.
Screening CCOC(=O)C1(Cc2ccc(OC)cc2)CCN(C(=O)c2ccc3[nH]ccc3c2)CC1 returned TRHR PAM 0.7, GLP-1R inv ag 4.47µM*, PTHR1 ag -31.8%, GLP-1R agonist 1.1%, TRHR ag -1.0 and GLP1R cytotox -12.4%.
For COc1cccc(NC(=O)/C(C#N)=C/c2ccc(-c3ccc(C)cc3)o2)c1 the results were TRHR PAM 8.4, GLP-1R inv ag 8.9%, PTHR1 ag inactive, TRHR ag 33.6* and GLP1R cytotox 266.5%.
CCOc1cccc2cc(-c3csc(NC(=O)CCC(=O)NCCN4CCCCC4C)n3)c(=O)oc12 (stereo not given) was read as TRHR PAM -1.3, GLP-1R inv ag -25.8%, PTHR1 ag -92.3%, GLP-1R agonist 6.9%, TRHR ag 0.6 and GLP1R cytotox 7.4%.
COC(=O)CNC(c1ccccc1Cl)c1cc(Br)ccc1NS(=O)(=O)c1ccc(C)cc1 (stereo not given) was read as TRHR PAM -3.5, GLP-1R inv ag 3.55µM*, PTHR1 ag inactive, GLP-1R agonist -18.2%, TRHR ag -1.0 and GLP1R cytotox 2.6%.
Screening COc1ccc(C(=O)Nc2ccc(OCC(F)(F)C(F)F)c(C(F)(F)F)c2)cc1OC returned TRHR PAM 0.7, GLP-1R inv ag 3.98µM*, PTHR1 ag -92.3%, GLP-1R agonist 1.6%, TRHR ag 0.3 and GLP1R cytotox -23.9%.
CN(CC(=O)NC(=O)NCc1ccccc1)Cc1ccc(Cl)cc1 was read as TRHR PAM 8.9, GLP-1R inv ag inconclusive, PTHR1 ag inactive, GLP-1R agonist 8.4%, TRHR ag 0.1 and GLP1R cytotox -2.2%.
